PubChem BioAssay AID1452 (National Center for Advancing Translational Sciences (NCATS), 2008)
Among all 150,000 compounds or so, about 190 (0.13%) were called active. Another 2% or so got no clear call; they are omitted. Calls come from the whole dose curve; as a rule, active = well fitted inhibition curve with a large enough effect; inconclusive = small, poorly fitted or top-dose-only effect; inactive = flat fitted curve, though single readings scatter. The list comes from a sample in which actives are over-represented; it also holds similar structures and randomly drawn compounds.

The molecules below were run against Polyunsaturated fatty acid lipoxygenase ALOX12 (Homo sapiens) (UniProt P18054) (assay: qHTS Assay for Inhibitors of 12-hLO (12-human lipoxygenase)). Settings: purified 12-hLO, xylenol orange hydroperoxide absorbance; series mostly up to 57.1 µM.
Summary of the method: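 150 nM 12hLO, 25 mM Hepes pH 7.0 + 0.01% Triton X-100; cpd preinc 15 min RT; 40 uM arachidonic acid, 30 min RT; Fe-XO 30 min; A573/A405 ratio as read-out.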
% is set by controls: 0 for no effect and ±100 for the full control effect.
Note: nearly all actives have a fitted effect of over 55% in size.

Sequence of Polyunsaturated fatty acid lipoxygenase ALOX12 (Homo sapiens) (P18054 whole entry, looked up): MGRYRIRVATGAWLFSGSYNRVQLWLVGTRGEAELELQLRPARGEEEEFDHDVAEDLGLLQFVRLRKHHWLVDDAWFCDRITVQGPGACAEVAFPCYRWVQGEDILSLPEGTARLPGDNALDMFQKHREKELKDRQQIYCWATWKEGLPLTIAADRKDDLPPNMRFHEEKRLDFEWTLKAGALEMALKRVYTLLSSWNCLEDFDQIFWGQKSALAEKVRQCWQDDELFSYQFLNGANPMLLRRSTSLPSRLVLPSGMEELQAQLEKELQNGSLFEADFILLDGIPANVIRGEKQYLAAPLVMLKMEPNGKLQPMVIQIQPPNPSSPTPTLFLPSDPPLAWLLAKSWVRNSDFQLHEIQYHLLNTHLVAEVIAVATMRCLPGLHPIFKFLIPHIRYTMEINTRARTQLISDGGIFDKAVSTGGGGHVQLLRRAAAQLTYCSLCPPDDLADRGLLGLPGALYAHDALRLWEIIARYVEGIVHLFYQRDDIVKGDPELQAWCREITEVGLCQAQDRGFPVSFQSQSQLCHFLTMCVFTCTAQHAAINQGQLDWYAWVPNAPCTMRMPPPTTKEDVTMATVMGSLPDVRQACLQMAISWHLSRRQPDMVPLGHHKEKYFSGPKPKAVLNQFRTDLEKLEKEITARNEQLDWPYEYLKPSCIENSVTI

Activity change, negative = inhibition, inactive:
O=C(Nc1ccc(N2C(=O)c3cccc4cccc(c34)C2=O)cc1)c1ccc(N2CCCCC2)c([N+](=O)[O-])c1
CCc1nnc(NC(=O)/C=C/c2ccc(C)o2)s1
NC(=O)C[C@@H]1NC(=O)CNC(=O)c2cc([N+](=O)[O-])cc(I)c2NCCC(C(N)=O)NC1=O (some centres not stated)
Cc1cc(N2CCOCC2)nc(-c2ccc(Br)cc2)n1
Cc1ccccc1-c1ccc(C(=O)O)s1 1.22% [at 0.00818 µM]
N#C/C(=C/c1ccc(N2CCCCC2)o1)C(=O)NCCc1c[nH]c2ccccc12
O=C(COC(=O)c1c2c(nc3ccccc13)/C(=C\c1cccs1)CCC2)Nc1ccccc1Cl
COc1ccc(-n2c(C)cc(C(=O)COC(=O)c3cc(OC)c(OC)cc3NC(=O)c3cccs3)c2C)cc1
N=C1/C(=C/c2cccn2-c2cccc([N+](=O)[O-])c2)C(=O)N=C2SC=CN12
Cn1cccc1/C=C1\SC(=S)N(NC(=O)c2ccc(Cl)cc2)C1=O
Cc1[nH]n(-c2ccccc2)c(=O)c1/C=N/NC(=O)c1ccoc1C
COCCNC(=O)c1ccc(N2CCC3(CC2)OCCO3)c([N+](=O)[O-])c1
CCCN=C1NC(=O)C(CC(=O)NCCc2ccc(OC)c(OC)c2)S1 (configuration not stated)
COc1cc(OC)c2c(c1)OC(=O)CC2c1cc(OC)c(OC)c(OC)c1 (configuration not stated) -5.58% [at 0.00818 µM]
C=CCNC(=S)N/N=C/c1ccc(OCc2ccccc2)cc1
COc1ccc2c(-c3ccccc3)cc(SCC(=O)N(C)C3CCS(=O)(=O)C3)nc2c1 (configuration not stated)
CCS(=O)(=O)Nc1cccc(-c2cc(-c3ccccc3)c3cc(C)ccc3n2)c1
CCn1c(=O)cc(SCC(=O)NCCC2=CCCCC2)c2ccccc21
CCCCC/C=C\C/C=C\CCCCCCCCCC(=O)O
COC(=O)C1=C(C(=O)OC)[C@@H]2Nc3ccccc3[C@@]23C[C@@H](C(=O)OC)N(S(=O)(=O)c2ccc([N+](=O)[O-])cc2)C3=N1 -6.39% [at 11.4 µM]
CCCCc1cc2c(s1)CCCC/C2=N/O
CC(=O)NNC1=Nc2ccccc2N(C)C(C)C1 (configuration not stated)
CC(C)CCN1C(=O)c2ccc(C(=O)Nc3cccc(S(N)(=O)=O)c3)cc2C1=O
COc1ccccc1OCC(=O)OCn1c(SC)nnc(C)c1=O
COc1cc2c(cc1NC(=O)COC(=O)/C=C/c1ccccc1)oc1ccccc12
COc1cc(CCC(=O)OCC(=O)Nc2cccc(S(N)(=O)=O)c2)cc(OC)c1OC
COC(=O)/C(C#N)=C/c1occc1C
C[C@@H]1C(c2ccc(F)cc2)=NN(c2ccc(Br)cc2)[C@H]1C(=O)N1CCOC1=O -4.22% [at 0.00818 µM]
O=C(O)CC(Cc1ccccc1)C(=O)Nc1ccc([N+](=O)[O-])cc1 (configuration not stated)
C[C@H]1Cc2c(COc3ccccc3)nc3c(c2CO1)CN(C(=O)NCc1ccco1)CC3 1.43% [at 11.4 µM]
Cc1nc(-c2ccccc2)cn2c1nc1ccccc12
CCOC(=O)c1ccccc1N1C(=O)C2Sc3[nH]c(=O)sc3C(/C=C/c3ccccc3)C2C1=O (configuration not stated)
CC(Nc1oc(-c2ccccc2)nc1-c1ccccc1)c1ccccc1 (configuration not stated)
COc1ccc(Br)cc1C(=O)NC(=S)Nc1cc(-c2nc3ccccc3[nH]2)ccc1C
NC(=O)c1ccccc1N=Cc1ccc2ccccc2c1
C=C1c2cccc(OC)c2O[C@H](C(=O)OCC)[C@@H]1CCCCCC -4.96% [at 0.00818 µM]
COC(=O)C1=C(C(=O)OC)[C@@H]2N(C)c3ccccc3[C@@]23C[C@@H](C(=O)OC)N(S(=O)(=O)c2cccs2)C3=N1 -1.35% [at 11.4 µM]
COc1ccc(CCNc2cc(C)nc3c(-c4ccc(Cl)cc4)c(C)nn23)cc1OC
CN(C(=O)CSc1nnc(-c2n[nH]c3ccccc23)o1)c1ccccc1
CCCCS(=O)(=O)N1C2=NC(C(=O)OC)=C(C(=O)OC)[C@@H]3N(Cc4ccccc4)c4ccccc4[C@]23C[C@H]1C(=O)OC 2.88% [at 11.4 µM]
COc1cccc(CC(=O)N2CCc3nc(COc4ccccc4)c4c(c3C2)CO[C@@H](C)C4)c1 -2.68% [at 11.4 µM]
Cn1cccc1/C=N/NC(=O)c1ccc(OC(F)(F)C(F)F)cc1
